Experimental data published in PubChem BioAssay.
For part of these data: Entries with a potency or affinity are not part of this list. Calls of active or inactive are those of the source. Unless noted, how the calls were made is not given here.

Key:
[1] = antimalarial activity against Dd2 strain (AID 2302;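 active means growth inhibition above 50% at the single 2 µM test dose, taken to imply half-maximal potency below 2 µM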;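 further: 0% = DMSO untreated growth and 100% = chloroquine plus artemisinin killed control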); conditions: P. falciparum Dd2 in RBCs, LDH growth readout, 72 h; at 2 µM; hits give high values
[2] = HepG2 cytotoxicity, primary screen, cytotoxicity control for P. falciparum antimalarial project, cell-based, ATP luminescence (AID 2303;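 active means inhibition above 50%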;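 further: 0% = DMSO wells and 100% = digitonin-killed cells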); conditions: HepG2 viability, 24-48 h, at 10 µM, hits give high values
[3] = target: L-lactate dehydrogenase (Plasmodium falciparum (isolate CDC / Honduras)) (UniProt Q27743); assay: PfLDH activity inhibition – cell lysate, 3D7 strain, counter-screen for P. falciparum growth inhibition project (AID 2304);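 further: 0% = vehicle and 100% = reference inhibitor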; conditions: P. falciparum 3D7 crude extract, LDH APAD/NBT absorbance; at 2 µM; hits give high values
[4] = inhibition of 3D7 malaria parasite growth – strain 3D7 (AID 2306);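 further: 0% = DMSO wells and 100% = chloroquine plus artemisinin control wells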; conditions: P. falciparum 3D7 erythrocytic growth, LDH absorbance, 72 h; at 2 µM; hits give high values
[5] = target: Calcium-dependent protein kinase 1 (Plasmodium falciparum (isolate 3D7)) (UniProt P62344); assay: PfCDPK1 kinase inhibitors, biochemical, TCAMS library (AID 1159585; cut-off not given, nearly all actives have IC50 up to about 0.98 µM;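 further: inhibitors leave more ATP so luminescence rises with inhibition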); conditions: recombinant PfCDPK1, Kinase-Glo ATP depletion luminescence
[6] = target: Plasmodium falciparum protein kinase 6 (PK6, PF3D7_1337100) (UniProt Q8IDW1); assay: PfPK6 kinase inhibitors, biochemical, TCAMS library (AID 1159586); conditions: recombinant PfPK6, Kinase-Glo ATP depletion luminescence
[7] = target: Protein kinase 7 (PK7), Plasmodium falciparum 3D7 (PF3D7_0213400) (UniProt Q7YTF7); assay: inhibition of Plasmodium PK7 catalytic activity – biochemical, TCAMS antimalarial set, Kinase-Glo luminescence (AID 1159587); conditions: recombinant PfPK7, Kinase-Glo ATP depletion luminescence
[8] = target: Calcium-dependent protein kinase 4 (Plasmodium falciparum (isolate 3D7)) (UniProt Q8IBS5); assay: PfCDPK4 kinase inhibitors, biochemical, TCAMS library (AID 1159588; cut-off not given, nearly all actives have IC50 up to about 0.91 µM); conditions: recombinant PfCDPK4, Kinase-Glo ATP depletion luminescence
Chain of Calcium-dependent protein kinase 4 (Plasmodium falciparum (isolate 3D7)) (Q8IBS5 whole entry, looked up): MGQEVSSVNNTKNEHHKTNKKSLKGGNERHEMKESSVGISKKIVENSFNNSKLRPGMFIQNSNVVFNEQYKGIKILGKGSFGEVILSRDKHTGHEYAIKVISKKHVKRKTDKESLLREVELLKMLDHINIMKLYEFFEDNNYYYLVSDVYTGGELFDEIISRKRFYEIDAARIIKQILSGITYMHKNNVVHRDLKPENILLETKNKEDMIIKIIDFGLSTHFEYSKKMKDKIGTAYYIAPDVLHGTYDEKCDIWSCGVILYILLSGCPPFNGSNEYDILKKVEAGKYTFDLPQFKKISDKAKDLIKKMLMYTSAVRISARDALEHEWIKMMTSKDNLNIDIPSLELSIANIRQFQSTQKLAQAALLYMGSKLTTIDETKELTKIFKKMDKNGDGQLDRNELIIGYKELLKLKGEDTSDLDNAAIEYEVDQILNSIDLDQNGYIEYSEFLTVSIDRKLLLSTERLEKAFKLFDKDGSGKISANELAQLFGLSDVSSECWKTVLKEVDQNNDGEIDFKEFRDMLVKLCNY

Chain of L-lactate dehydrogenase (Plasmodium falciparum (isolate CDC / Honduras)) (Q27743 whole entry, looked up): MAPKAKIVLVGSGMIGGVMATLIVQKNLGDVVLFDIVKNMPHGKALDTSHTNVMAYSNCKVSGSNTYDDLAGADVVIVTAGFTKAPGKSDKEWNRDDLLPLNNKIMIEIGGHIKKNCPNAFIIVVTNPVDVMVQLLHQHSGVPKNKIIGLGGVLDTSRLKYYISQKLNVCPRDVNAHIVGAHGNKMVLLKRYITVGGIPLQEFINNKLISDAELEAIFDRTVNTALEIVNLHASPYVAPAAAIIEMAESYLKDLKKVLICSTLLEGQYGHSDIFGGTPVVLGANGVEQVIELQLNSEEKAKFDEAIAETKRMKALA
Chain of Plasmodium falciparum protein kinase 6 (PK6, PF3D7_1337100) (Q8IDW1 1-305): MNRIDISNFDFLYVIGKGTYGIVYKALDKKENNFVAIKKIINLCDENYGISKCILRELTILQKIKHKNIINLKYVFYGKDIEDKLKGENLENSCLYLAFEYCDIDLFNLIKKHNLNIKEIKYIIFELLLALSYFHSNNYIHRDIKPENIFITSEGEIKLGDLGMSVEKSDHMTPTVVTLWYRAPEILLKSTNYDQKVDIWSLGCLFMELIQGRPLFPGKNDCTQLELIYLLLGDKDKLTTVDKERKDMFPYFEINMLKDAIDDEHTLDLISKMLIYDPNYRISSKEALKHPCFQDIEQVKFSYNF
Chain of Calcium-dependent protein kinase 1 (Plasmodium falciparum (isolate 3D7)) (P62344 whole entry, looked up): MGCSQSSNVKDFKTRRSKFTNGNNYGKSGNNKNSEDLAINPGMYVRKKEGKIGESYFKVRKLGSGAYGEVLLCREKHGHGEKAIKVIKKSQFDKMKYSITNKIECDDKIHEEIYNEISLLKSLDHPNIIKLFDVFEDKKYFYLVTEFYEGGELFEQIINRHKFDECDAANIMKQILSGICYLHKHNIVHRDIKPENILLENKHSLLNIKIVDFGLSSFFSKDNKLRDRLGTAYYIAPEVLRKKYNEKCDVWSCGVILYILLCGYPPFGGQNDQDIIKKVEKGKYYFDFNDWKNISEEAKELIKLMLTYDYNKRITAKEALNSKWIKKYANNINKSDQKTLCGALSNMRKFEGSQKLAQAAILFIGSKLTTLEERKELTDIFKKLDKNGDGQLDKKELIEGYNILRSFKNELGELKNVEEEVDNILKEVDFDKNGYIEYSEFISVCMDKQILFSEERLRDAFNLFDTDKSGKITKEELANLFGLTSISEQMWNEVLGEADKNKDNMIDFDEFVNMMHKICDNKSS
Chain of Protein kinase 7 (PK7), Plasmodium falciparum 3D7 (PF3D7_0213400) (Q7YTF7 1-343): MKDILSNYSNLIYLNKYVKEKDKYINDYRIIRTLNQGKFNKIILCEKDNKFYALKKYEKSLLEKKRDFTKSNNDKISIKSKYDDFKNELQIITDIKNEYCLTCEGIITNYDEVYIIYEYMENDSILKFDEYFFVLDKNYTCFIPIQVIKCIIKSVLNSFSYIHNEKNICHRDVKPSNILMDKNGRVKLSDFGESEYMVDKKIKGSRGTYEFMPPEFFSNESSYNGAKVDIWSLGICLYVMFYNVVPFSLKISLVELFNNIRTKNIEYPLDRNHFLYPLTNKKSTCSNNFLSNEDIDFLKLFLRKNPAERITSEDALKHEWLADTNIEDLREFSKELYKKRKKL

CC(C)(C)C(=O)Nc1ccc(C(=O)Nc2cccc(-c3nc4ccccc4[nH]3)c2)cc1
active: growth inhibition [1] 62% | inhibition [2] 56% | growth inhibition [4] 96%
inactive: inhibition [3] 1% | outcome [5] | outcome [6] | outcome [7] | outcome [8]

CCn1cc(C(=O)O)c(=O)c2cc(F)c(N3CCN(S(=O)(=O)c4ccc(N)cc4)CC3)cc21
inactive: inhibition [2] -2% | inhibition [3] 4% | outcome [5] | outcome [6] | outcome [7] | outcome [8]
active: growth inhibition [1] 79% | growth inhibition [4] 90%

CNC(=O)c1cc(Nc2nnc(-c3ccc(C)c(S(=O)(=O)NC4CCCCC4)c3)c3ccccc23)ccc1OC
inactive: inhibition [2] -10% | inhibition [3] 5% | outcome [5] | outcome [6] | outcome [7] | outcome [8]
active: growth inhibition [1] 61% | growth inhibition [4] 87%

COc1cccc(NC(=O)N2CCOC(CCN3CCC4(CCc5ccccc54)CC3)(c3ccc(Cl)c(Cl)c3)C2)c1 (centres undefined)
inactive: inhibition [3] 5% | outcome [5] | outcome [6] | outcome [7] | outcome [8]
active: growth inhibition [1] 72% | inhibition [2] 97% | growth inhibition [4] 94%

O=C(CCCCCNC(=O)c1ccc(O)c(-c2ccc(Cl)c(Cl)c2)c1)NC1CCCc2ccccc21 (centres undefined)
inactive: growth inhibition [1] 13% | inhibition [2] -7% | inhibition [3] -6% | outcome [5] | outcome [6] | outcome [7] | outcome [8]
active: growth inhibition [4] 97%

COc1cc(C2NCC3(CCOCC3)c3cc4c(cc32)OCCO4)cc(OC)c1OC (centres undefined)
active: growth inhibition [4] 95%
inactive: growth inhibition [1] 2% | inhibition [2] 24% | inhibition [3] -5% | outcome [5] | outcome [6] | outcome [7] | outcome [8]

O=C(Nc1ccc(Br)cc1)N(CCN1CCOCC1)CC(O)COc1ccc(Cl)c(F)c1 (centres undefined)
inactive: growth inhibition [1] 30% | inhibition [2] 3% | inhibition [3] -4% | outcome [5] | outcome [6] | outcome [7] | outcome [8]
active: growth inhibition [4] 98%

COc1ccc(CNCc2ccsc2)cc1-c1ccc(OC)c(S(=O)(=O)NCCN2CCCC2)c1
inactive: inhibition [2] 18% | inhibition [3] 0% | outcome [5] | outcome [6] | outcome [7] | outcome [8]
active: growth inhibition [1] 62% | growth inhibition [4] 97%

COc1ccc2nccc([C@@H](O)CN3CCC(NCC4COc5ccccc5O4)CC3)c2c1 (some centres undefined)
inactive: inhibition [2] 17% | inhibition [3] 4% | outcome [5] | outcome [6] | outcome [7] | outcome [8]
active: growth inhibition [1] 94% | growth inhibition [4] 98%

O=C(NCCCCN1CCC[C@@H]2c3cccc(O)c3CC[C@@H]21)c1ccc(-c2ccccc2)cc1
inactive: growth inhibition [1] 4% | inhibition [2] 18% | inhibition [3] 3% | outcome [5] | outcome [6] | outcome [7] | outcome [8]
active: growth inhibition [4] 93%

O=C(C=Cc1ccc(Cl)c(Cl)c1)NCCCCCN1CCC(CCCNC(=O)/C=C/c2ccccc2)CC1
inactive: growth inhibition [1] 33% | inhibition [3] -9% | outcome [5] | outcome [6] | outcome [7] | outcome [8]
active: inhibition [2] 50% | growth inhibition [4] 96%

NCC1CCCN1Cc1cccc(-c2ccc(-c3nc4ccc(C(F)(F)F)cc4[nH]3)s2)c1 (centres undefined)
active: growth inhibition [1] 96% | growth inhibition [4] 102%
inactive: inhibition [2] 17% | inhibition [3] -3% | outcome [5] | outcome [6] | outcome [7] | outcome [8]

COC(=O)c1cc(C(O)CNC(C)CCc2cccc(F)c2)ccc1O (centres undefined)
inactive: inhibition [2] 38% | inhibition [3] -2% | outcome [5] | outcome [6] | outcome [7] | outcome [8]
active: growth inhibition [1] 77% | growth inhibition [4] 94%

O=C(c1cc(OC(F)(F)F)ccc1O)N1CCN(c2ccccc2)CC1
inactive: growth inhibition [1] 1% | inhibition [2] -10% | inhibition [3] -4% | outcome [5] | outcome [6] | outcome [7] | outcome [8]
active: growth inhibition [4] 88%

CN1CCN(c2ccnc3ccc(NC(=O)Nc4ccc(-c5ccncc5)c(C(F)(F)F)c4)cc23)CC1
active: growth inhibition [1] 99% | growth inhibition [4] 99%
inactive: inhibition [2] 12% | inhibition [3] 6% | outcome [5] | outcome [6] | outcome [7] | outcome [8]

OC1CCCN(Cc2cccc(-c3ccc(-c4nc5ccccc5[nH]4)cc3)c2)C1 (centres undefined)
inactive: growth inhibition [1] 16% | inhibition [2] 25% | inhibition [3] -2% | outcome [5] | outcome [6] | outcome [7] | outcome [8]
active: growth inhibition [4] 85%

Cc1cc(Nc2ccc(C)c(Cl)c2)n2nc(C(F)(F)F)nc2n1
active: growth inhibition [1] 97% | growth inhibition [4] 98%
inactive: inhibition [2] 2% | inhibition [3] 2% | outcome [5] | outcome [6] | outcome [7] | outcome [8]

CCOc1ccc(-c2nonc2NC(=O)c2ccco2)cc1OCC
inactive: inhibition [2] 3% | inhibition [3] -1% | outcome [5] | outcome [6] | outcome [7] | outcome [8]
active: growth inhibition [1] 77% | growth inhibition [4] 97%
